According to PubChem BioAssay (EPA / NIEHS):
“And” between values parts separate entries of the source, which are not always exact repeats. Identical values can stand only once. A structure can be active in one record and inactive in another. The source made the active and inactive calls. How the source made its calls: active means hit-call score of the fitted dose curve at least 0.9, where 1 is the maximum; inactive means score below 0.9.

Legend:
[1] = molecular target: CCAAT/enhancer-binding protein beta (Homo sapiens) (UniProt P17676); assay: ATG_C_EBP_CIS: Attagene CIS-FACTORIAL HepG2 Assay for human CCAAT/Enhancer Binding Protein (C/EBP) beta (AID 2282927); conditions: HepG2 Attagene cis-factorial transcription factor reporter; actives raise or lower the signal
Chain of CCAAT/enhancer-binding protein beta (Homo sapiens) (P17676 whole entry, looked up, the tested form may be a part): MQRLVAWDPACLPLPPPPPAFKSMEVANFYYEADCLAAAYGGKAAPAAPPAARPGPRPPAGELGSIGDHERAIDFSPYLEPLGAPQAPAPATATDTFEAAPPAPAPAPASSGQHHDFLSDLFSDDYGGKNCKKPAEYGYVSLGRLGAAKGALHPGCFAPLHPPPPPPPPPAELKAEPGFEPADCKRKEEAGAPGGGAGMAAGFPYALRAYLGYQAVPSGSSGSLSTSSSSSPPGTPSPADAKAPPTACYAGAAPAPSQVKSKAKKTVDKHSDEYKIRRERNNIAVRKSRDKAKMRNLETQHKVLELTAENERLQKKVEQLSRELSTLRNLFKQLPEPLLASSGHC
In short: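 Endogenous C/EBPb-driven reporter transcripts measured in transfected human HepG2 cells at 24 h via RT-PCR and capillary electrophoresis of labelled fragments. Activity fitted in both directions relative to DMSO baseline.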

[2] = ATG_DR4_LXR_CIS: Attagene CIS-FACTORIAL HepG2 Assay for human Liver X Receptor (LXR), DR4 submotif (AID 2282929); conditions: HepG2 Attagene DR4 cis-reporter, mRNA transcription; AC50: actives raise or lower the signal unless noted; outcome: actives raise or lower the signal unless noted
In short: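 Transiently transfected HepG2 liver cells; cis-regulated reporters; 24 h dosing. RT-PCR plus CE read-out of reporter mRNA. DMSO baseline, bidirectional curve fitting.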

[3] = molecular target: Aryl hydrocarbon receptor (Homo sapiens) (UniProt P35869); assay: ATG_Ahr_CIS: Attagene CIS-FACTORIAL HepG2 Assay for human Aryl Hydrocarbon Receptor (Ahr) (AID 2282930); conditions: HepG2 AhR cis-factorial reporter transcription; actives raise or lower the signal
Chain of Aryl hydrocarbon receptor (Homo sapiens) (P35869 whole entry, looked up): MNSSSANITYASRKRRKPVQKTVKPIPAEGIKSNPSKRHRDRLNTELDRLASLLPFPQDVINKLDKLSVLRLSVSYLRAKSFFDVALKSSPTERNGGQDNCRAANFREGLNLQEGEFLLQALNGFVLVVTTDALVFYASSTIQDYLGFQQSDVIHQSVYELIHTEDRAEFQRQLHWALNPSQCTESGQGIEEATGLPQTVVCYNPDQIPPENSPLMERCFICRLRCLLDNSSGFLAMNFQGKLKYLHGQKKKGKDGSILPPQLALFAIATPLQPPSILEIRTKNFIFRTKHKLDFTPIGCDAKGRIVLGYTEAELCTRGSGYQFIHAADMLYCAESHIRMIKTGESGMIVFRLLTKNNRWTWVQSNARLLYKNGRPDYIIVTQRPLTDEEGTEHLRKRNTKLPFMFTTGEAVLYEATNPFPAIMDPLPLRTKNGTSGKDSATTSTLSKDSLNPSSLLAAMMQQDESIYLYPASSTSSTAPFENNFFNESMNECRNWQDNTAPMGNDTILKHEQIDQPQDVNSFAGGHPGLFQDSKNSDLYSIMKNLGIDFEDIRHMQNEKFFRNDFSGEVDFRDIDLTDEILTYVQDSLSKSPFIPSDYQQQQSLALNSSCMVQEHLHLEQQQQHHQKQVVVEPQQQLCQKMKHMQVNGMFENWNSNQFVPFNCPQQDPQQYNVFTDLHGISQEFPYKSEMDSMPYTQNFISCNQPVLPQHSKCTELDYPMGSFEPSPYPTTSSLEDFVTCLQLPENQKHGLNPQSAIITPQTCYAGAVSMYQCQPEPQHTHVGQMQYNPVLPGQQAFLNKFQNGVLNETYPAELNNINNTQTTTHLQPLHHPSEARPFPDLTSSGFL
In short: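 Reporter mRNA levels, quantified by RT-PCR and fluorescent capillary electrophoresis, reflect endogenous AhR transcriptional activity in HepG2 cells carrying transfected cis-promoter reporter constructs. Readout at 24 h post-dose; gain or loss fitted against DMSO baseline.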

[4] = ATG_AP_1_CIS: Attagene CIS-FACTORIAL HepG2 Assay for human Activator Protein 1 (AP-1) (AID 2282931); conditions: HepG2 Attagene cis-factorial AP-1 reporter mRNA; actives raise or lower the signal
In short: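 We transfected HepG2 cells transiently with a set of cis-regulated reporter transcription units, dosed them for 24 h, and quantified reporter mRNA via RT-PCR and capillary electrophoresis, scoring gain or loss of signal relative to DMSO.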

[5] = ATG_BRE_CIS: Attagene CIS-FACTORIAL HepG2 Assay for human Bone Morphogenetic Protein (BMP) Response Element (BRE) (AID 2282933); conditions: HepG2 BMP response element reporter, Attagene transcription factor profiling; actives raise or lower the signal
In short: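 Multiplexed cis-reporter assay, HepG2, 24 h exposure. mRNA from reporter units quantified via RT-PCR/CE; DMSO baseline; bidirectional curve fit.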

[6] = molecular target: Retinoic acid receptor alpha (Homo sapiens) (UniProt P10276); assay: ATG_DR5_RAR_CIS: Attagene CIS-FACTORIAL HepG2 Assay for human Retinoic Acid Receptor Alpha (RARE), DR5 submotif (AID 2282934); conditions: HepG2 Attagene cis-factorial RARE DR5 reporter, mRNA; actives raise or lower the signal;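 on AC50: reporter responds to endogenous RAR alpha beta and gamma in HepG2 not RARA alone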
Chain of Retinoic acid receptor alpha (Homo sapiens) (P10276 whole entry, looked up): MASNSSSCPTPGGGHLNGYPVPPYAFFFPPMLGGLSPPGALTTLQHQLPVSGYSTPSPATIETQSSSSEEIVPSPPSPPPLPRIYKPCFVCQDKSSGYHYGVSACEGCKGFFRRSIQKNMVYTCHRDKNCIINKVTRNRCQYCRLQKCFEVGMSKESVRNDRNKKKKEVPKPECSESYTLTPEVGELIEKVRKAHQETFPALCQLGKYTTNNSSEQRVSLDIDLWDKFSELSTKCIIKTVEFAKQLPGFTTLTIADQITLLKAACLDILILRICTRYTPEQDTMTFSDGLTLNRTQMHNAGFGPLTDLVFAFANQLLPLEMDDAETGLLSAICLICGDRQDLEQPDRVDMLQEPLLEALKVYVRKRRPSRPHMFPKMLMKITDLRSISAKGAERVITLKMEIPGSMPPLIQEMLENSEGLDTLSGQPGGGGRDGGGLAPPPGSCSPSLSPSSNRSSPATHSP
In short: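 Reporter transcripts from a DR5-regulated unit, measured via RT-PCR plus capillary electrophoresis, reflect endogenous RAR activity in transiently transfected human HepG2 liver cells. Exposure lasted 24 h; gain or loss of signal scored against DMSO.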

[7] = molecular target: Transcription factor E2F1 (Homo sapiens) (UniProt Q01094); assay: ATG_E2F_CIS: Attagene CIS-FACTORIAL HepG2 Assay for human E2F Transcription Factor 1 (AID 2282935); conditions: HepG2 Attagene cis-reporter, E2F reporter RNA transcripts; actives raise or lower the signal
Chain of Transcription factor E2F1 (Homo sapiens) (Q01094 whole entry, looked up): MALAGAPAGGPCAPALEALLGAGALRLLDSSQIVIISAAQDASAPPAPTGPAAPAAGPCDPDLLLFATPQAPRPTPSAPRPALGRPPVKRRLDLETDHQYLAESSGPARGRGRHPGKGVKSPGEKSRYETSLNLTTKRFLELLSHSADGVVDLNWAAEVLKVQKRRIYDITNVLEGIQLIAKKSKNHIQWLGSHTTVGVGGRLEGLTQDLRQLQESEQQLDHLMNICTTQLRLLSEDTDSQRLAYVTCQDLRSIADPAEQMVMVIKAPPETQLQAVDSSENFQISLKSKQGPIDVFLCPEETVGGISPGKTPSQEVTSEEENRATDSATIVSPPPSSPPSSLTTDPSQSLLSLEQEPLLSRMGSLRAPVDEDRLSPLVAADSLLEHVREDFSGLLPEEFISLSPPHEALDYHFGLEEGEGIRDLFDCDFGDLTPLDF
In short: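 Total RNA from 24 h-treated, reporter-transfected HepG2 cells undergoes DNase I treatment, oligo(dT) reverse transcription, PCR and 6-FAM primer extension before capillary electrophoresis.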

[8] = ATG_E_Box_CIS: Attagene CIS-FACTORIAL HepG2 Assay for human Enhancer Box (E-box) (AID 2282936); conditions: HepG2 E-box cis-reporter transcription, actives raise or lower the signal
In short: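 DMSO served as negative control and baseline for bidirectional fitting. Human hepatoma HepG2 cells, transiently transfected with cis-reporter constructs, were dosed 24 h; reporter mRNA read by RT-PCR and capillary electrophoresis.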

[9] = ATG_M_61_CIS: Attagene CIS-FACTORIAL HepG2 Assay for M61 Transcription Factor (Internal Marker) (AID 2282937); conditions: HepG2 Attagene CIS-FACTORIAL M61 internal marker reporter; actives raise or lower the signal
In short: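 Multiplexed reporter mRNA assay, HepG2 human hepatoma cells, 24 h treatment. Signal: FAM-labelled, HpaI-digested RT-PCR fragments by CE. Fit: bidirectional, baseline DMSO.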

[10] = ATG_CMV_CIS: Attagene CIS-FACTORIAL HepG2 Assay for human CMV (Internal Marker) (AID 2282928); conditions: HepG2 CMV promoter reporter, transcription factor profiling; actives raise or lower the signal;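 further: endpoint acts as a background internal control marker rather than a target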
In short: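 CMV internal-marker background readout in transiently transfected HepG2 cells bearing cis-regulated reporter units. Reporter mRNA is measured 24 h after dosing by RT-PCR and capillary electrophoresis, with bidirectional fitting against DMSO.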

[11] = ATG_AP_2_CIS: Attagene CIS-FACTORIAL HepG2 Assay for human Activator Protein 2 (AP-2) (AID 2282932); conditions: HepG2 AP-2 cis-reporter, Attagene transcription factor profiling; AC50: actives raise or lower the signal unless noted; outcome: actives raise or lower the signal unless noted
In short: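 Step one: transient transfection of HepG2 with reporter transcription units. Step two: 24 h chemical exposure. Step three: RNA extraction, RT-PCR, labelled fragment analysis by capillary electrophoresis; DMSO serves as baseline.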

[12] = ATG_CRE_CIS: Attagene CIS-FACTORIAL HepG2 Assay for human cAMP Responsive Element (CRE) binding protein 3 (AID 2282926); conditions: HepG2 CRE cis-reporter, Attagene multiplexed mRNA; actives raise or lower the signal
In short: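 Transfected HepG2 were treated for 24 hours, then RNA was extracted and reporter cDNA amplified with sequence-specific primers. Labelled fragments were separated by capillary electrophoresis, and the CRE signal was fitted bidirectionally with DMSO as baseline.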

Measured: AC50

CCC(C)c1nccnc1OC (stereo unspecified)
not listed: [10] | [11] | [12]
inactive: all other assays above

CC(C)c1c(C(=O)Nc2ccccc2)c(-c2ccccc2)c(-c2ccc(F)cc2)n1CC[C@@H](O)C[C@@H](O)CC(=O)O
inactive: [1] | [10] | [4] | [11] | [5] | [6] | [7] | [8] | [9]
active: [10] 25.6 µM | [2] 136 µM and 42.6 µM | [6] 161 µM | [8] 28.2 µM

C/C=C/C(=O)C1=C(C)CCCC1(C)C
active: [10] 174 µM | [2] 24.6 µM | [3] 72.2 µM | [4] 27.6 µM | [5] 27.3 µM
not listed: [12]
inactive: all other assays above

COC1=CC(=O)C[C@@H](C)[C@]12Oc1c(Cl)c(OC)cc(OC)c1C2=O
active: [10] 138 µM
not listed: [12]
inactive: all other assays above

CC(=O)CC(C)C
not listed: [12]
inactive: all other assays above

NNc1nc(-c2ccc([N+](=O)[O-])cc2)cs1
active: [4] 10.6 µM | [5] 18.3 µM
not listed: [12]
inactive: all other assays above

Cc1ccc(C)c(S(=O)(=O)O)c1
not listed: [12]
inactive: all other assays above

Oc1cccc2c(O)cccc12
active: [10] 64.5 µM | [3] 0.578 µM | [8] 27.3 µM
not listed: [12]
inactive: all other assays above

CCCCc1ccc2ccccc2c1S(=O)(=O)O
not listed: [12]
inactive: all other assays above

COCN(COC)c1nc(N(COC)COC)nc(N(COC)COC)n1
not listed: [11] | [12]
inactive: all other assays above

CCC1CO1 (stereo unspecified)
not listed: [12]
inactive: all other assays above

NCc1cccc(CN)c1
not listed: [12]
inactive: all other assays above

CCC(=O)C=Cc1ccc(OC)cc1
active: [2] 68.2 µM
not listed: [10] | [12]
inactive: all other assays above

CCCCCCCCCCCC[N+](C)(C)CCCCCCCCCCCC
active: [1] 16.4 µM | [11] 168 µM
not listed: [10] | [12]
inactive: all other assays above

O=C(O)CCC(F)(F)C(F)(F)C(F)(F)C(F)(F)C(F)(F)F
not listed: [12]
inactive: all other assays above

O=C(NO)c1ccccc1
active: [10] 37.2 µM [middle of 4 runs] | [2] 26.6 µM [middle of 4 runs] | [3] 19 µM and 22.3 µM | [4] 26.5 µM [middle of 4 runs] | [11] 63.6 µM and 59.8 µM | [5] 21 µM [middle of 4 runs] | [6] 13.7 µM [middle of 4 runs] | [8] 27.9 µM [middle of 4 runs]
inactive: [1] | [3] | [11] | [7] | [9]

Cc1ccc(S(=O)(=O)O)cc1
not listed: [12]
inactive: all other assays above

COc1cc(OC)nc(NC(=O)NS(=O)(=O)Nc2ccccc2C(=O)N(C)C)n1
not listed: [12]
inactive: all other assays above

FC(F)(F)C(F)(F)C(F)(F)C(F)(F)I
not listed: [12]
inactive: all other assays above

CCN(CCC#N)c1ccccc1
not listed: [4] | [10]
inactive: all other assays above

C=Cc1ccc(O)c(OC)c1
not listed: [10] | [12]
inactive: all other assays above

O=P(O)(O)CCC(F)(F)C(F)(F)C(F)(F)C(F)(F)C(F)(F)C(F)(F)F
not listed: [12]
inactive: all other assays above

CCC(C)c1ccccc1O (stereo unspecified)
not listed: [10] | [12]
inactive: all other assays above

O=C(O)C(=O)O
not listed: [12]
inactive: all other assays above

Clc1ccc(Nc2nnc(Cc3ccncc3)c3ccccc23)cc1
active: [4] 42 µM
not listed: [11] | [12]
inactive: all other assays above

FC1(F)C=CC(F)(F)C1(F)F
not listed: [10] | [12]
inactive: all other assays above

O=C(O)CCC(F)(F)C(F)(F)C(F)(F)C(F)(F)C(F)(F)C(F)(F)F
active: [2] 100 µM | [6] 51 µM
not listed: [11] | [12]
inactive: all other assays above

CC(C)(C)C1CCCCC1O (stereo unspecified)
not listed: [4] | [11] | [12]
inactive: all other assays above

CCCCCCC(C)(C)C(=O)O
active: [4] 137 µM
not listed: [12]
inactive: all other assays above

CC1=NN(c2ccccc2)C(=O)C1
not listed: [3] | [12]
inactive: all other assays above

CCc1ccccc1O
active: [3] 10.3 µM
not listed: [4] | [12]
inactive: all other assays above

Cc1ccc2ccc3ccc(C)cc3c2c1
active: [3] 50.6 µM
not listed: [12]
inactive: all other assays above

CCCCCCCCCCCCCC[n+]1ccccc1
active: [4] 0.252 µM | [11] 19.8 µM | [5] 1.22 µM
not listed: [12]
inactive: all other assays above

O=P(O)(O)CCC(F)(F)C(F)(F)C(F)(F)C(F)(F)C(F)(F)C(F)(F)C(F)(F)C(F)(F)F
not listed: [10] | [11] | [12]
inactive: all other assays above
